In the library only some 6.9% were active in any assay of this set; here they are far more common.
Vif-APOBEC3G blk – blocks the Vif interaction with human APOBEC3G; Potency, µM (series often up to 46.1 µM), most hits filed as inhibitors; HeLa A3G-eYFP + Vif (tagged APOBEC3G with the HIV-1 protein that degrades it), YFP fluorescence, overnight; hit rate 0.076% among 410,000; note: nearly all actives have a fitted effect of over 60% in size
Target sequence (Q9HC16 whole entry, looked up): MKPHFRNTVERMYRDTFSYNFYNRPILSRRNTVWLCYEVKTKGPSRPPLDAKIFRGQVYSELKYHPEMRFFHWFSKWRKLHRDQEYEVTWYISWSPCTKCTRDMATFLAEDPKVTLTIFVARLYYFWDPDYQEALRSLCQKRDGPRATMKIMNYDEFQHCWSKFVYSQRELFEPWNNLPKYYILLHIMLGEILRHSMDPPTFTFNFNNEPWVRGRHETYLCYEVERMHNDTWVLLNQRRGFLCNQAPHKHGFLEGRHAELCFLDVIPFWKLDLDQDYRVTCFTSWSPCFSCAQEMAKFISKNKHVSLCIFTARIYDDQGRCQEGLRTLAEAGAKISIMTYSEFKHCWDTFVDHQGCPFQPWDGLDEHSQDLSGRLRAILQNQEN
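Read-out is eYFP fluorescence (Ex 488/Em 500-530) from Vif-expressing HeLa A3G-eYFP cells; more signal means A3G escaped Vif-mediated degradation. Cells plated overnight, compound pinned in, incubated overnight at 37 deg C.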
SW480 rerep – DNA re-replication induction in SW480 cells. Potency, µM (doses to about 46.1 µM), hits mostly activators. hit rate 1.8% among 340,000. SW480 DNA re-replication, Hoechst DNA content imaging, 48 h; note: nearly all actives have a fitted effect of over 55% in size
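Readout is total intensity of Hoechst-stained nuclei, excited at 405 nm and collected at 500-530 nm. Compound treatment lasted 48 hr at 37 C in 5% CO2 before staining.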
Giardia killer – Giardia lamblia killing. Giardia lamblia trophozoite viability. activity change, % at 7.66 µM, hits read low. hit rate 0.15% among 340,000; in the data active = activity change below about -80%; inconclusive = between about -30% and that limit;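 note: parasites exposed to compound for two days anaerobically before the ATP read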
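Trophozoites 100 cells/well + cpd; 48 hrs, 37 deg C, anaerobic. ATPLite 1-Step added, 15-30 min RT, luminescence read (ATP-based viability).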
Vif-A3F inh – inhibitors of Vif-A3F interaction; HeLa A3F-eYFP + Vif (tagged APOBEC3F with the HIV-1 protein that degrades it), YFP fluorescence increase; hit rate 0.2% among 390,000; Potency, µM (series often up to 46.1 µM); note: nearly all actives have a fitted effect of over 65% in size
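HeLa cells stably expressing Vif plus C-terminally eYFP-tagged A3F were seeded, incubated overnight at 37 deg C, dosed with compound, incubated overnight again at 37 deg C. Yellow fluorescence (Ex 488/Em 500-530) reported blocked Vif-mediated A3F-eYFP degradation.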
IL1B secr inh – inhibitors of inflammasome signaling (IL-1 beta secretion). THP-1 LPS/ATP IL-1B secretion, AlphaLISA, 16 h; hits give low values. activity change, % at 57.5 µM. hit rate 4.7% among 360,000. AID 743279; in the data active = activity change below about -50%; inconclusive = mostly about -30% to -49%
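Secreted IL-1B measured by AlphaLISA bead assay after 16 h compound exposure of THP-1 cells; compounds (final up to 57.5 uM) added 1 h before LPS (250 ng/mL) and ATP (1.25 mM) stimulation; lower signal means less secretion.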
MCF10A rereplic – DNA re-replication induction in MCF 10a cells | MCF 10A DNA re-replication, Hoechst nuclear intensity, 48 h | Potency, µM (series often up to 46.1 µM), most hits filed as activators | hit rate 2.9% among 350,000 | AID 624296; note: nearly all actives have a fitted effect of over 50% in size
Large screens that a line does not name were inactive. Unless noted, calls come from the whole dose curve; as a rule, active = well fitted curve in the direction sought with a large enough effect; inconclusive = small, poorly fitted or top-dose-only effect, or another doubt; inactive = no such curve, though single readings can be large; an effect the other way counts as inactive or inconclusive.

CCC(C)c1ccc(NC(=O)C2CC3CCC2C3)cc1 (centres undefined)	SW480 rerep inconclusive, IL1B secr inh -55, MCF10A rereplic 7.3µM
Cc1cc(/C=N/NC(N)=S)c(C)n1-c1ccc(Cl)cc1	SW480 rerep inconclusive, Vif-A3F inh inconclusive, MCF10A rereplic 8.2µM
Cc1cc(NCc2ccccc2)n2ncc(-c3ccccc3)c2n1	SW480 rerep inconclusive, MCF10A rereplic 18.4µM
CC(=O)c1cc(NC(=O)c2cccc(C(F)(F)F)c2)c(=O)oc1C	SW480 rerep inconclusive, IL1B secr inh -64, MCF10A rereplic inconclusive
c1ccc(COc2cccc(CNCc3cccnc3)c2)cc1	SW480 rerep inconclusive
COc1ccc(CN(C)CC2CCCN(CCc3ccc(F)cc3)C2)cc1OC (centres undefined)	IL1B secr inh inconclusive
Cc1ccc(-c2nc3ccccc3o2)cc1NC(=S)NC(=O)c1cccs1	MCF10A rereplic inconclusive
CCCCCC(O)(c1ccc(OC)cc1)C(CN1CCOCC1)c1ccccc1 (centres undefined)	SW480 rerep inconclusive, MCF10A rereplic 16µM
CC(C)Oc1ccc(C(=O)CCN2CCOCC2)cc1	SW480 rerep inconclusive, MCF10A rereplic inconclusive
COc1ccc(NC(=O)N2CCc3c(sc4c3CCCC4)C2c2ccccc2OC)cc1 (centres undefined)	none (no result: SW480 rerep, Giardia killer, IL1B secr inh, MCF10A rereplic)
COc1cc(C)c(/C=C/C(C)=C/C=C/C(C)=C/C(=O)O)c(C)c1C	MCF10A rereplic 8.2µM
Nc1nc(-c2ccccc2)c(N=Nc2ccccc2Cl)s1	IL1B secr inh -64, MCF10A rereplic inconclusive
CCCCn1c(N)c(N(CC(C)C)C(=O)Cc2ccc(S(=O)(=O)N3CCOCC3)s2)c(=O)[nH]c1=O	Vif-APOBEC3G blk inconclusive, Vif-A3F inh 25µM
COc1ccccc1OCc1ccc(C(=O)N2N=C(C(F)F)CC2(O)C(F)F)o1 (centres undefined)	MCF10A rereplic inconclusive
Cc1cc(Br)cc(Br)c1OCC(=O)NNC(=O)CCC(=O)NCc1ccccc1	Giardia killer inconclusive
Nc1c(C(=O)NCc2ccc(F)cc2)c2nc3ccccc3nc2n1CCCN1CCOCC1	SW480 rerep 3.7µM, MCF10A rereplic inconclusive
C/C(=N/NC(=O)CSc1nc2ccccc2s1)c1ccncc1	none
Cc1cc(OC(C)C(=O)Nc2c(C(=O)c3ccc(F)cc3)oc3ccccc23)ccc1Cl (centres undefined)	none (no result: SW480 rerep, Giardia killer, IL1B secr inh, MCF10A rereplic)
CCOc1ccc(-n2c(SCC(=O)Nc3ccc(CC)cc3)nc3c(oc4ccccc43)c2=O)cc1	none (no result: SW480 rerep, Giardia killer, IL1B secr inh, MCF10A rereplic)
COc1cc2c(cc1OC)C1(CCCC1)CNC2c1ccc([N+](=O)[O-])cc1 (centres undefined)	SW480 rerep 23µM
CCOC(=O)C1(CCOc2ccccc2)CCN(Cc2cc(OC)c3c(c2)OCO3)CC1	SW480 rerep inconclusive, IL1B secr inh -61, MCF10A rereplic inconclusive
CCOc1ccc(NC(=O)c2nnn(-c3ccc(F)c(Cl)c3)c2C)cc1	none (no result: SW480 rerep, Giardia killer, IL1B secr inh, MCF10A rereplic)
Cc1cc(Nc2ccc(C)c(C)c2)n2cnnc2n1	none (no result: SW480 rerep, Giardia killer, IL1B secr inh, MCF10A rereplic)
COc1ccccc1COCC(O)CNCCc1ccc(C(F)(F)F)cc1 (centres undefined)	SW480 rerep inconclusive, IL1B secr inh -78
CC(=O)N(O)c1ccc(/C=C2\C=Cc3ccccc32)cc1	none (no result: SW480 rerep, Giardia killer, Vif-A3F inh, IL1B secr inh, MCF10A rereplic)
Cc1c(Cc2ccccc2)sc(/N=C/c2ccc3ccccc3c2)c1C(N)=O	Vif-APOBEC3G blk inconclusive, SW480 rerep 1.2µM, MCF10A rereplic 2.9µM
COc1ccccc1NC(=O)c1cnc(Nc2ccccc2OC)c2ccccc12	Vif-APOBEC3G blk inconclusive, SW480 rerep 2.8µM, Vif-A3F inh inconclusive, MCF10A rereplic inconclusive
Cc1nc2ccccn2c1C(=O)/C=C/c1cccc([N+](=O)[O-])c1	SW480 rerep 4.1µM, IL1B secr inh -75, MCF10A rereplic inconclusive
CCCCn1cnc2c(SCc3ccccn3)nc(N)nc21	IL1B secr inh -74.5
Cc1noc(/C=C/N(C)C)c1S(=O)(=O)N1CCCC(C(=O)Nc2ccccc2F)C1 (centres undefined)	SW480 rerep inconclusive, MCF10A rereplic 23µM
O=C(Nc1cccc(C(F)(F)F)c1)c1cc2nc(-c3ccc4c(c3)OCO4)cc(C(F)(F)F)n2n1	none (no result: SW480 rerep, Giardia killer, IL1B secr inh, MCF10A rereplic)
COc1ccc(-c2nc3ccccc3s2)cc1NC(=O)c1ccc(F)cc1	none (no result: SW480 rerep, Giardia killer, IL1B secr inh, MCF10A rereplic)
Oc1ccc(Cl)cc1C1=NNC(c2ccc(Cl)cc2)C1 (centres undefined)	SW480 rerep inconclusive, IL1B secr inh inconclusive, MCF10A rereplic 18.4µM
CCOc1ccc(-n2c(SCc3ccc(C(=O)OC)o3)nc3c([nH]c4ccccc43)c2=O)cc1	none (no result: SW480 rerep, Giardia killer, IL1B secr inh, MCF10A rereplic)
CCOC(=O)CNC(=O)C(Cc1ccccc1)NC(=O)OCc1ccccc1 (centres undefined)	MCF10A rereplic inconclusive
COc1ccc(N2CCN(C(CNC(=O)OCc3ccccc3)c3ccco3)CC2)cc1 (centres undefined)	IL1B secr inh -76
COc1cccc(CN2CCN(C(=O)c3ccco3)CC2)c1	MCF10A rereplic 0.58µM
Cc1cc(N2CCN(c3ccc(C(F)(F)F)cc3[N+](=O)[O-])CC2)c2ccccc2n1	MCF10A rereplic inconclusive
CCOC(=O)c1ccc(-n2c(C)ccc2C)cc1	none
COc1cccc(C(Nc2ccccc2)c2ccc3ccc(C)nc3c2O)c1 (centres undefined)	none (no result: Vif-APOBEC3G blk, SW480 rerep, Giardia killer, Vif-A3F inh, MCF10A rereplic)
Cc1ccc(/C=N/n2c(-c3cccnc3)n[nH]c2=S)s1	IL1B secr inh -54
CNc1c([N+](=O)[O-])ncn1C	none
COc1cc(C(=O)Nc2ccccn2)cc(OC)c1OC	none
COc1cc(OC)cc(C(=O)N=c2sc3ccccc3n2C)c1	MCF10A rereplic inconclusive
COc1cccc(Nc2nc(N)nc(CCl)n2)c1	SW480 rerep 14.6µM, MCF10A rereplic 18.4µM (no result: IL1B secr inh)
Cn1c(NCC(O)c2ccccc2)nc2c1c(=O)n(Cc1ccc(Cl)cc1)c(=O)n2C (centres undefined)	none
CCCCc1nn2c(=O)cc(COC(=O)c3ccccc3C)nc2s1	none (no result: SW480 rerep, Giardia killer, IL1B secr inh, MCF10A rereplic)
C/C(=C\c1ccccc1)C(=O)N1CCN(Cc2ccc3c(c2)OCO3)CC1	IL1B secr inh -69, MCF10A rereplic inconclusive
Cc1ccc(OCC(=O)Nc2ccccc2C(=O)OCc2cc(=O)n3ccsc3n2)cc1C	none (no result: SW480 rerep, Giardia killer, IL1B secr inh, MCF10A rereplic)
Cn1ccnc1C(=O)c1cc(SCC(=O)NCc2ccccc2)nc2ccccc12	SW480 rerep inconclusive, MCF10A rereplic 15µM
N#Cc1cccc2c1-c1ccccc1/C2=N/NC(N)=S	Vif-A3F inh inconclusive, IL1B secr inh -58, MCF10A rereplic inconclusive
CCOC(=O)c1cc(C)n(CC2CCC(C(=O)Nc3ccccc3OC)CC2)c1C (centres undefined)	none (no result: SW480 rerep, Giardia killer, IL1B secr inh, MCF10A rereplic)
Cc1cccc(Nc2nc(N)nc(N)c2N=O)c1	Vif-A3F inh inconclusive, IL1B secr inh -57.3, MCF10A rereplic inconclusive
CC(=O)NC(c1ccc(C)cc1)c1cc(Cl)c2cccnc2c1O (centres undefined)	SW480 rerep 2.91µM, MCF10A rereplic inconclusive

Compound activity (PubChem)
